Several values for one entry are separate records, joined by “and”; a condition that tells them apart may be missing. Equal entries are not always repeated. Some compounds were tested as several samples or in several runs, with calls that do not always agree. Activity calls are given as the source filed them. How the source made its calls: active means hit-call score of the fitted dose curve at least 0.9, where 1 is the maximum; inactive means score below 0.9.
These compounds were tested on Secreted IgG (sIgG), gene 3500 (assay: BSK_BT_sIgG: BioMAP Diversity Plus: BT Assay for Secreted IgG (sIgG) Biomarker Activity (AID 2284226)). Conditions: primary human B cells with PBMC.
Outline: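 Cells (B cells with peripheral blood mononuclear cells) are dosed, cultured 24 h, then supernatant IgG is measured by ELISA. DMSO serves as negative control; curves are fitted for signal increase.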
With O=S(=O)(OCC(F)(F)F)C(F)(F)C(F)(F)C(F)(F)C(F)(F)F the outcome was “inactive”. OCC(O)CC(F)(F)C(F)(F)C(F)(F)C(F)(F)C(F)(F)C(F)(F)C(F)(F)C(F)(F)F (stereo not given) was tested, and the outcome was “inactive”. With C=C(C)C(=O)OCC(F)(F)C(F)(F)C(F)(F)C(F)F the outcome was “inactive”. In the case of OCC(F)(F)C(F)(F)C(F)(F)C(F)(F)C(F)(F)C(F)(F)CO, the outcome is reported as “inactive”. O=C(Cl)C(F)(F)C(F)(F)C(F)(F)C(F)(F)C(F)(F)C(F)(F)C(F)(F)F was tested, and the outcome was “inactive”. In the case of OCC(O)CC(F)(F)C(F)(F)C(F)(F)C(F)(F)F (stereo not given), the outcome is reported as “inactive”. For NC(=O)C(F)(F)C(F)(F)C(F)(F)C(F)(F)C(F)(F)C(F)(F)C(F)(F)F, the outcome was “inactive”. O=C(O)C(F)(F)OC(F)(F)C(F)(F)OC(F)(F)C(F)(F)OC(F)(F)F was tested, and the outcome was “inactive”. For O=S(=O)(O)CCC(F)(F)C(F)(F)C(F)(F)C(F)(F)F, the outcome was “inactive”. With NC(=O)C(F)(F)C(F)(F)C(F)(F)F the outcome was “inactive”. With C=CC(=O)OCCC(F)(F)C(F)(F)C(F)(F)C(F)(F)F the AC50 was 36.7 µM (active) and 44.9 µM (active). CCN(CCO)S(=O)(=O)C(F)(F)C(F)(F)C(F)(F)C(F)(F)C(F)(F)C(F)(F)C(F)(F)C(F)(F)F was tested, and the AC50 was 16.6 µM (active). NC(=O)C(F)(F)C(F)(F)C(F)(F)C(F)F was tested, and the outcome was “inactive”. In the case of C=CC(=O)OCC(F)(F)C(F)(F)C(F)(F)COC(=O)C=C, the AC50 is reported as 6.41 µM (active) and 7.8 µM (active). For O=S(=O)(O)CCC(F)(F)C(F)(F)C(F)(F)C(F)(F)C(F)(F)C(F)(F)C(F)(F)C(F)(F)F, the outcome was “inactive”. For CO[Si](C)(CCC(F)(F)C(F)(F)C(F)(F)C(F)(F)C(F)(F)C(F)(F)F)OC, the outcome was “inactive”. In the case of OCC(F)(F)C(F)(F)C(F)(F)CO, the outcome is reported as “inactive”. For OC(O)C(F)(F)C(F)(F)F, the outcome was “inactive”. OCCCC(F)(F)C(F)(F)C(F)(F)C(F)(F)C(F)(F)C(F)(F)C(F)(F)C(F)(F)F was tested, and the AC50 was 45.9 µM (active) and 44.5 µM (active). With C[Si](Cl)(Cl)CCC(F)(F)C(F)(F)C(F)(F)C(F)(F)C(F)(F)C(F)(F)F the outcome was “inactive”. NC(O)(C(F)(F)F)C(F)(F)F was tested, and the outcome was “inactive”. In the case of OCCCCC(F)(F)C(F)(F)C(F)(F)C(F)(F)F, the outcome is reported as “inactive”. For CNS(=O)(=O)C(F)(F)C(F)(F)C(F)(F)C(F)(F)C(F)(F)C(F)(F)C(F)(F)C(F)(F)F, the AC50 was 27.6 µM (active) and the outcome was “inactive”. With NC(=O)C(F)(F)C(F)(F)C(F)(F)C(F)(F)C(N)=O the outcome was “inactive”. For OCC(F)(F)C(F)(F)C(F)(F)C(F)(F)C(F)(F)C(F)(F)C(F)(F)C(F)(F)CO, the AC50 was 49.8 µM (active) and 47.1 µM (active). In the case of O=C(c1ccccc1)c1ccc(O)cc1O, the outcome is reported as “inactive”. In the case of FC(F)(F)C(F)(F)C(F)(F)C(F)(F)C(F)(F)C(F)(F)C(F)(F)CCI, the outcome is reported as “inactive”. O=C(O)C(F)(F)C(F)(F)C(F)(F)OC(F)(F)F was tested, and the outcome was “inactive”. In the case of O=C(O)C(F)(F)C(F)(F)C(F)(F)OC(F)(C(F)(F)F)C(F)(F)F, the outcome is reported as “inactive”.

Reference: PubChem BioAssay (EPA / NIEHS)
